Over roughly 25,000 sequences, “ln(normalized median fluorescence intensity)” has its median near 9.7; the highest 2% begin near 11. The list comes from a sample in which the highest values are over-represented; it also holds similar and randomly drawn sequences.
system: PfAP2-HC AP2 domain (GST-tagged); assay: gcPBM binding intensity (ln(normalized median fluorescence intensity)); higher = stronger DNA binding
Summary of the method: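 GST-fused DNA-binding domains of P. falciparum, expressed in E. coli, were applied at about 25 μg on average for 1 h to an Agilent 4 × 180k array of primer-extended double-stranded 36-bp intergenic genomic probes and negative controls. Binding intensity is the highest Masliner-normalised natural-log median intensity across replicate spots of either probe orientation, measured with Alexa488 anti-GST antibody and a 488 nm scan.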

| Sequence | gcPBM binding intensity (ln) |
| --- | --- |
| ATAAATGACAGACACACACACAAAAAAAAAAAACAA [CACACA_site2626] | 11.5 |
| TATTAAACGAAACACACACACACACCCATATATAAA [CACACA_site759] | 11.5 |
| TAAAATAACTCACAAAGTACAAAAATAAGCATATGA [XGTACX_site7046] | 9.79 |
| ATAATCCACAAGCACACACACACACCCATATATATA [CACACA_site1268] | 10.6 |
| TATAGATACAGATACACACACACACCGACATATATA [CACACA_site5832] | 10.7 |
| AAAAAGAAAAAACTTACACACATATATACAGACATG [CACACA_site550] | 10 |
| ATTATTTAAAAAAAATGTACATAATAAATATGAACG [XGTACX_site4010] | 9.58 |
| TACACGCATGGACACACACACACACCCATATATATA [CACACA_site4522] | 11 |
| AAAAAAAAAAAAAACACACACATATAAATATAAATA [CACACA_site6972] | 10.4 |
| AAAACAAATTAAAATCGTACAATTATAATGTTAATG [XGTACX_site180] | 9.7 |
| AAAAAAAAAAAATATACACACACACCGACACATAAA [CACACA_site9270] | 10.9 |
| AAAAAAAAAAAGCACACACACATATGAGTATATATA [CACACA_site4683] | 10.3 |
| AGAGAGAAAGCTATAACATGCAACAATTTTTAGAAA [TGCATGCA_site95] | 9.63 |
| AAAAATTCCAGACACACACACACATATAAATAAATA [CACACA_site1232] | 11.1 |
| CAACATTCGTATATCACACATTTGCATGTTGTCAAT [CACACA_site4470] | 9.78 |
| TTTTTAGAAAGACATGCATGTAATAAAAATAAATAA [TGCATGCA_site685] | 9.82 |
| CATACAGATATATATACACACATACAGATAAATACA [CACACA_site4592] | 9.95 |
| CACAGACACGGACACACACACACACCGATATATATA [CACACA_site4353] | 11.2 |
| TTCTTTAAAATATTATGTACACATTGCGAACAGTTT [XGTACX_site5418] | 9.76 |
| AGAATAAAAAGGAACACACACACACCCATATATATA [CACACA_site3590] | 10.7 |
| AATGTTTAATATAACGCATGCCTTAATATAGAATGC [TGCATGCA_site463] | 9.59 |
| TAAAACAGAATGAGGAGTACAAAAAGAAGAAAAGGG [XGTACX_site1246] | 9.83 |
| AAATATAAAAAATATACACACATATAAAATCTATAT [CACACA_site7406] | 9.91 |
| GTATTCAAAAGTGAAACATGCAATAATATATATATA [TGCATGCA_site617] | 9.63 |

| Sequence | gcPBM binding intensity (ln) |
| --- | --- |
| GATACAAAATGGGGAACACACACATATATATATATA [CACACA_site9278] | 10.8 |
| AAAAAAAAAAAACACACACACAAATACAAATACATA [CACACA_site415] | 11.5 |
| AAATAAATAATATGTAAACACACAAAAAATAAAAAT [CACACA_site8307] | 10.3 |
| ATAGTATACGGACACACACACACACCGATATATATA [CACACA_site5032] | 11.2 |
| ATGTATATGATTAAATGTACGTAAACAAATTTGTAA [XGTACX_site8174] | 9.81 |
| AGCACCCACCAACACACACACACACCCACCCACCCA [CACACA_site8011] | 11.2 |
| ATATATATTATCATTGTGCACTTATTTATATACCTT | 10 |
| GAAATAGAGAAACACACACACATATATTTATGTATT [CACACA_site3967] | 10.4 |
| ATATCATTAAAAGGATGTACATATGTGTATACAATA [XGTACX_site871] | 9.84 |
| AAAACAAACAGACACACACACATATTTATATTTATA [CACACA_site7681] | 11 |
| AAAGATAAAAAAAGTACACACACACCGATATATATA [CACACA_site9006] | 10.6 |
| TTATTTATTCTATGTGCATGTTATTTTTTTTTTTCG [TGCATGCA_site262] | 9.73 |
| TTCAAATATAAATACACACACATAGCTACAAAATAA [CACACA_site4172] | 11 |
| TTTTTTTGCATTTCATGTACATATATTGAGCTTAAA [XGTACX_site8485] | 9.6 |
| AAAAAAAAAAAACACACACACACACCCAAATATATA [CACACA_site150] | 10.6 |
| CAAAAAAACAAACACACACACACACCGATATATATA [CACACA_site9218] | 10.5 |
| ACAAAGTTTATAGAACGTACATACTTACACATATTT [XGTACX_site556] | 9.73 |
| TTTTTTTATATTTTTAGTACACATTGGTATATATAT [XGTACX_site4114] | 9.78 |
| TATCCTAATGCTACCACACACACAAAAACAAATAAT [CACACA_site2609] | 10.7 |
| AAAAAAAAAGATCACACACACATAAATATAAACAAA [CACACA_site5285] | 10.9 |
| CACGCATACAGACACACACACACACGGATATAAATA [CACACA_site6445] | 11.6 |
| TACATGAATAAACTTACACACACCCATGCATACATA [CACACA_site97] | 10.4 |
| CATTATTTATTTTAATGTACTTATTTTTAAATTGGT [XGTACX_site8038] | 9.54 |
| GCATCTCATTTGTGATGTACTATATTATCCGTTTTT [XGTACX_site7576] | 9.71 |

| Sequence | gcPBM binding intensity (ln) |
| --- | --- |
| CACATATATACACATACACACACACCCATACACCCA [CACACA_site8505] | 11 |
| AAATTTGGCAAACACACACACACACCCACACCCACA [CACACA_site8095] | 11.4 |
| GAAAAATTAAAACCTACACACACATTTAAAAAAAAA [CACACA_site9005] | 11 |
| AAAAAAACAGAAAACACACAAATTATCTTATAATTA [CACACA_site6282] | 9.8 |
| CTCCTTTCAAAAAAATGTACATGTTTACATTTCAAG [XGTACX_site7342] | 9.55 |
| ATTTATTATATATAGTGTACGTTCTTAATTATAATT [XGTACX_site7480] | 9.69 |
| GTACCTATTTCATACACACACACACCCAAACAAACA [CACACA_site976] | 10.5 |
| TAAAATAAAACAAACACACACACACCCCCACAAAAA [CACACA_site3850] | 10.8 |
| ATATCTTATATTATCACACACACACCCACAAAACAG [CACACA_site1464] | 11.5 |
| AAAAAAACAACATGCACACGCACACCCAAAAAAAGC [CACACA_site72] | 10.7 |
| TATTAATTATTATGACATACATATCAGTTATTAAAA [CACACA_negctrl_site600] | 9.35 |
| AAAAAAAACAAACACACACACAAATATTTATATATT [CACACA_site436] | 10.5 |
| TAAATCCGTTTGATGGGTACATACATACATACATAT [XGTACX_site8889] | 9.73 |
| ATACATTCAATGAAATGTACGTTTATTTACAGAAGA [XGTACX_site2999] | 9.6 |
| ATTTAATACAAATACACACACAAATAAATACAGATA [CACACA_site5956] | 10.2 |
| ATATCTTATGTTATCACACACACACGCACAAAACAG [CACACA_site6800] | 10.3 |
| AAAAAATCACGACACACACACACACTAAAAAAAAAA [CACACA_site6792] | 11.3 |
| TATATATTAAAAATAGTGCAAAATAATATATATATA [GTGCAC_site9716] | 9.82 |
| AAGATTTGAAAAAATACACACAATAAAAAAATAAAA [CACACA_site3281] | 10.1 |
| AAAAAAAAAAAAAACACACACACAAGAGTATATAAA [CACACA_site6580] | 11.1 |
| AATGTACACGCACCCACACACAAACAAATATAAATA [CACACA_site7319] | 11.6 |
| AAAATACATAGACACACACACACACGGATATAAATA [CACACA_site7643] | 11.2 |
| TAATAAAACATATATACACACATTATAAATACATAT [CACACA_site5014] | 10 |
| TAAAAACCAAAGAAAAGTACAAATTTAAATGAGAAA [XGTACX_site7450] | 9.83 |

| Sequence | gcPBM binding intensity (ln) |
| --- | --- |
| AATTTTTTTTAATGATGTACTTTTTGAAAATAAACT [XGTACX_site4221] | 9.31 |
| TATATAAATAGACACACACACACATATAAATAAATA [CACACA_site7855] | 10.7 |
| TATAAATATAGACACACACACACCAAAGCGTAGCGC [CACACA_site6179] | 10.3 |
| AAACAACATGGACACGCACACACAAAAAAAGCATGC [CACACA_site73] | 10.7 |
| AAAAAAAAAAAAAACACACACACAAAAAAAAATATA [CACACA_site1104] | 11.3 |
| ATAGTATACAGACACACACACACACCCATATATATA [CACACA_site1736] | 11.7 |
| ATATATATATAATGAAGTACGAAAAAATAAGAAATG [XGTACX_site4001] | 9.9 |
| TATCATATATTATATGCACACATGTTTTTCAAGAAT [CACACA_site1892] | 9.74 |
| TTGTGGATTTTGTGCGCACACACATGCAAAAAGAAA [CACACA_site1147] | 10 |
| TCTCATAGTAAACACACACACACACCCACATATATA [CACACA_site5034] | 10.6 |
| ATATATATATATATTTATTCATATATTTTTTGTCTT [TGCATGCA_negctrl_site58] | 9.52 |
| TTCAATTTTTTATGAACACACAAAAAAAAAAAAAAA [CACACA_site2533] | 9.23 |
| AATATTTTTTTATAAACACACATATATATAAATATA [CACACA_site3524] | 9.53 |
| AGCATTTTAAAAGAAAAAAAAAAAAAAAAAAAAATA [GTGCAC_negctrl_site723] | 9.17 |
| TGATTATACGCACGCGCACACACAACCAAAAAAAAA [CACACA_site3537] | 10.2 |
| AAACCGTGGGAGCACACACACACACCGACACATATA [CACACA_site4338] | 10.4 |
| TATTATTTGAGTAGTTGTACTCATTAATATATAAAA [XGTACX_site3468] | 9.35 |
| GCACATAAATATATGACACACACACCGATTATATAT [CACACA_site9003] | 10.8 |
| ATATATATATATATAACACACGCAAAAAAATTAAAT [CACACA_site8395] | 10.1 |
| CACACGCACGAACACACACACACACGCGCACATATA [CACACA_site6304] | 11 |
| TATATAAATATACATTGTACTCAACATTTTCATTAA [XGTACX_site3690] | 9.62 |

From the supplement of paper PMC11417369
